Reference: PubChem BioAssay AID1345083 (National Center for Advancing Translational Sciences (NCATS), 2018)
Screen size: about 94,000 compounds; about 6,200 (6.6%) were called active. Roughly 31% stayed inconclusive and do not appear here. The entries come from a sample that favours actives as a whole. Unmarked numbers belong to inactive results. Calls follow the shape of the dose curve; as a rule, active = well fitted inhibition curve with a large enough effect; inconclusive = small, poorly fitted or top-dose-only effect; inactive = flat fitted curve, though single readings scatter.

Experiment: Cytotoxic Profiling in HEK 293 Cell Line of Diverse Libraries Using Quantitative High-Throughput Screening; also: nearly all actives have a fitted effect of over 60% in size
Conditions: HEK 293 viability, ATP luminescence (CellTiter-Glo), 48-72 h; series mostly up to 115 µM; activity change, negative = cytotoxicity: at the top concentration
Description: Cell-based phenotypic screening is a commonly used approach to discover biological pathways, novel drug targets, chemical probes and high-quality hit-to-lead molecules. Many hits identified from high-throughput screening campaign are ruled out through a series of follow-up potency, selectivity/specificity, and cytotoxicity assays. Prioritization of molecules with little or no cytotoxicity for a more in-depth downstream evaluation influence the future direction of projects, so cytotoxicity profiling of the screening libraries at early stage is essential for increasing the likelihood of candidate success. In this study, we analyzed results from a cell-based cytotoxicity screening campaign, comprising nearly 10,000 compounds in NCATS annotated libraries, and over 100,000 compounds in a diversity library, evaluated in four normal cell lines (HEK 293, NIH 3T3, CRL-7250 and HaCat) and a cancer cell line (KB 3-1, a HeLa subline) with overall screening outcomes, hit rates, pan-activity and selectivity. For the annotated library, we also examined the primary targets and mechanistic pathways regularly associated with cell death. To our knowledge, this is the first study to use high-throughput screening to profile large libraries for cytotoxicity assessment in both normal and cancer cell lines. In summary, the results generated here constitutes a valuable resource for the scientific community and provides insight on identifying cytotoxic compounds with particular mechanisms of action, and prioritizing compounds with suitable cytotoxicity profile for further evaluation.
HEK 293 cells were seeded into white 1536-well plates using a Multidrop Combi peristaltic dispenser (ThermoFisher, Waltham, MA) at a density of 250 cells/well in 5 uL of medium respectively. A pintool (Kalypsys) was used to transfer 23 nL of compound solution to the 1536-well assay plates. After 48 or 72 hr incubation at 37 degree Celsius, 5% CO2 and 95% humidity, 2.5 uL of CellTiter-Glo (Promega) was dispensed into each well using a dispenser (Aspect Automation, St. Paul, MN) with solenoid valves (Lee Valves, Westbrook CT). Plates were left at room temperature for 10 min before imaging the ATP-coupled luminescence using a ViewLux microplate imager (PerkinElmer, Waltham, MA).
% is scaled to controls: 0 for no effect and ±100 for the full control effect; potency is read from the fitted curve at half-maximal effect.

Structure (SMILES) | Potency | activity change, negative = cytotoxicity | outcome
COc1cccc(-c2cccc(C(=O)N3CCCC3C(=O)NCC3CC3)c2)c1 (stereo not drawn) |  | -24.8% | 
CC(=O)NCC(=O)N1Cc2ccccc2CC2(CCCN2Cc2cccnc2)C1 (stereo not drawn) |  | -9.93% | 
O=C(NCCc1ccccc1)C1CCCN1C(=O)c1cccc(-c2ccccn2)c1 (stereo not drawn) |  | 3.51% | 
Cc1cc(Cl)ccc1-c1ccc(CN)cc1 | 31.6 µM (active) |  | 
CC(C)CN1C(=O)COC[C@@H]1[C@H](O)c1ccc(NC(=O)Cc2ccccc2)cc1 |  | -0.865% [at 172 µM] | 
CC1(c2ccccc2)N(Cc2ncccn2)C(=O)OC12CCN(CCCc1ccccc1)CC2 (stereo not drawn) |  | -16.8% | 
COCc1nc(-c2ccc(NC(=O)Cn3nc4c(cc3=O)CCCC4)cc2)n[nH]1 |  |  | inactive
COC(=O)NC1CCCN(c2ccc3nnc(C)n3n2)C1 (stereo not drawn) |  |  | inactive [at 172 µM]
O=C(c1ccccc1Cl)N1CCN(C(=O)c2nc3cccnc3n(Cc3ccccc3)c2=O)CC1 |  | -4.8% | 
Cc1noc(-c2ccccc2OC2CCN(C(=O)c3cnccc3C)C2)n1 (stereo not drawn) |  | -0.104% | 
COc1ccccc1-c1cc(C(=O)NC2CCCCC2)c2cnn(C)c2n1 |  | -26.6% | 
COc1ccc(C(=O)N2CCN(Cc3ccccc3-c3ccc(C)c(Cl)c3)CC2)cc1 |  | -17.7% | 
CCn1cc(S(=O)(=O)N2C[C@@H](Oc3ccccc3)C[C@@H]2C(=O)N2CCOCC2)cn1 |  | 2.71% | 
O=C(c1ccccc1)N1CCOc2ccc(CN3CCc4ccccc4C3)cc2C1 | 44.7 µM (active) |  | 
Cc1ccc(S(=O)(=O)Cc2noc([C@@H]3C[C@@H](O)CN3Cc3cccs3)n2)cc1 |  | -16.9% [at 172 µM] | 
COC(=O)[C@@H]1Cc2ncn(Cc3ccc(Cl)cc3)c2CN1S(=O)(=O)c1ccc(C(C)=O)cc1 |  |  | inactive
COc1ccc(CN2CCC3(CC2)CC(=O)c2ccc(Cl)cc2O3)cc1 | 39.8 µM (active) |  | 
COCC(=O)N(C1CCOCC1)C1CCN(S(=O)(=O)c2ccc(F)c(F)c2)CC1 |  | -11% | 
CC(C)C(=O)N1CCC(OC2CCN(Cc3ccccc3)CC2)CC1 |  |  | inactive
O=C(c1ccc(Cn2cccn2)o1)N1CCn2nc(C(O)CO)cc2C1 (stereo not drawn) |  |  | inactive
O=C(Nc1ccc(F)cc1)C1CCCN(Cc2cccc(-c3ccc(F)cc3F)c2)C1 (stereo not drawn) | 35.5 µM (active) |  | 

Structure (SMILES) | Potency | activity change, negative = cytotoxicity | outcome
O=[S+]([O-])(c1cccs1)N1CCN(c2nccc(Nc3ccccc3F)n2)CC1 | 35.5 µM (active) |  | 
O=C(NCc1ccccn1)c1ccc2nccn2c1 |  | -8.78% [at 172 µM] | 
Cc1cccc(S(=O)(=O)N2CCC(n3cnnc3C(C)C)CC2)c1 |  | -28.1% | 
CCOc1ccc(NC(=O)Cn2nc3n(c2=O)CCN(Cc2ccccc2C)C3=O)cc1 |  | -10.7% | 
Cc1cccc(CN2CCc3ncc(C(=O)NCc4ccccc4)n3CC2)n1 | 100 µM (active) |  | 
COCCn1ccc2c(NC(=O)Cn3nc4c(cc3=O)CCCC4)cccc21 |  | -23.3% | 
COC(=O)C[C@H]1CN(C(=O)OC(C)(C)C)CCN1 |  |  | inactive [at 172 µM]
COc1ccc(-c2ccnc(-c3nnc(C)n3C3CCN(C)CC3)c2)cc1OC |  |  | inactive
CN1C(=O)c2cccn2CC1C(=O)NC1CCN(Cc2ccccc2)CC1 (stereo not drawn) |  | -2.33% | 
COCCC1(CO)CCCN(C(=O)Cn2cc(C)c(=O)[nH]c2=O)C1 (stereo not drawn) |  | 3.68% | 
Cc1ccc(C(=O)N2CCC(c3n[nH]c(=O)n3-c3ccccc3)CC2)cc1F |  | 2.52% | 
CCc1nncn1C1CCN(S(=O)(=O)c2cc(F)ccc2OC)CC1 |  | -19.1% | 
Cn1c(CNC(=O)Cn2nc3c(cc2=O)CCCC3)nc2ccccc21 |  | -0.627% | 
CN(Cc1ccccc1)C(=O)C[C@@H]1CCNC[C@@H]1Cc1cc(-c2ccc(C(C)(C)C)cc2)on1 | 14.1 µM (active) |  | 
COc1cccc(NC(=O)c2cnc3n[nH]c(-c4ccc(OC)cc4C)c3n2)c1 | 100 µM (active) |  | 
CCn1ccc(C(=O)N2CCCC(c3noc(COC)n3)C2)n1 (stereo not drawn) |  | 1.51% | 
Cc1nn(-c2ccc(C(C)C)cc2)c(C)c1[C@@H]1C=C[C@@H](NC(=O)Nc2ccccc2)C1 | 39.8 µM (active) |  | 
CCC(CC)C(=O)N1CCC(N2CCCC(C(=O)NCc3ccccc3)C2)CC1 (stereo not drawn) |  |  | inactive
COc1ccc(C(=O)N2CCC(n3cc(-c4nc(C)no4)nn3)CC2)c(OC)c1 |  | -3.26% | 
CN1CCC(N2CC[C@H](c3nc4ccccc4s3)C2)CC1 | 31.6 µM (active) |  | 
FC(F)(F)c1cccc(-c2cc(C3=CCOCC3)c3cncn3c2)c1 | 100 µM (active) |  | 

Structure (SMILES) | Potency | activity change, negative = cytotoxicity | outcome
O=C(c1ccccc1)N1CCN(C(=O)c2nc3cccnc3n(C3CC3)c2=O)CC1 |  | -15.7% | 
OC1(CN2CCC(CCn3cccn3)CC2)CNCCOC1 (stereo not drawn) |  | -5.79% | 
Cc1nn2c(c1-c1ccnn1C(C)C)N(CC1CCOCC1)CCC2 | 44.7 µM (active) |  | 
CCOC(=O)c1ccc(NC(=O)CCn2ccn3nc4c(c3c2=O)CCCC4)cc1 |  | -21.7% | 
O=C(NCCCc1ccccc1)C1CCc2nnc(-c3cccc(C(F)(F)F)c3)n21 (stereo not drawn) |  | -15.1% | 
CCCNC(=O)C(NC(=O)c1cccc(C)c1)C1CCN(C(=O)CCc2ccccc2)CC1 (stereo not drawn) |  | -7.6% | 
O=C(c1cn[nH]c1-c1ccccc1)N1CCC2(CC1)CC(O)CCO2 (stereo not drawn) |  | -1.3% | 
CO[C@H]1CN(C(C)C)[C@H]1C1CCN(C(=O)NCCc2ccccc2)CC1 |  | 2.29% | 
O=C1CC(c2ccccc2)N(C(=O)CNC(=O)c2cnccn2)CCCCCCN1 (stereo not drawn) |  | -3.36% | 
CCc1cc(=O)n(CC(=O)Nc2cc(OC)cc(OC)c2)c(N2CCOCC2)n1 |  | 2.24% | 
CC1(C(=O)O)CCN(C(=O)C2CCCC2)CC1 |  | 4.11% [at 230 µM] | 
O=C(NCCNC(=O)c1ccccc1F)c1ccc(-c2cccc(C(F)(F)F)c2)cc1 |  |  | inactive
CCn1cc(S(=O)(=O)N2CCc3nn(CC4CC4)c(=O)n3CC2)cn1 |  |  | inactive
CC1=C[C@@H](CNCC(C)C)[C@H](C(C)C)C[C@H]1Cc1nc2c(C)cccc2[nH]1 | 39.8 µM (active) |  | 
N#Cc1ccc(CN2CCC3(Cc4ccccc4NC3=O)C2)cc1 (stereo not drawn) | 89.1 µM (active) |  | 
CCCNC(=O)NC1CCN(C(=O)N2CC3CC(C2)[C@H]2CCCC(=O)N2C3)CC1 (stereo partly drawn) |  | 1.71% | 
COc1ccc(-c2noc(CC3CCN(C(=O)CC4CCCCC4)CC3)n2)cc1 | 44.7 µM (active) |  | 
CCOc1ccccc1NC(=O)CC[C@H]1NC(=O)c2ccccc2NC1=O |  | 1.93% | 
COCCC(=O)N1C[C@@H](COC)[C@H](c2nc(C)no2)C1 |  | -16.4% | 
COCCOCC(=O)N1CCCC(c2nc(-c3cccnc3)no2)CCNC(=O)CC1 (stereo not drawn) |  | -1.25% | 
Cc1ccc(C(=O)N2CCC(c3nn(-c4ccccn4)c(=O)[nH]3)CC2)cc1 |  |  | inactive
